Results: PubChem BioAssay (Tox21)
Records with an inconclusive call do not appear. Unmarked numbers belong to inactive results. Activity calls are given as the source filed them. Calls come from the whole dose curve; as a rule, active = well fitted cell-killing curve with a large enough effect in the repeat runs; inconclusive = weak or mixed curves, or effect the other way; inactive = flat fitted curve, though single readings scatter.

Test: qHTS assay to identify small molecule that activate the aryl hydrocarbon receptor (AhR) signaling pathway - cell viability counter screen (AID 743086); note: nearly all actives have a fitted effect of over 45% in size;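 for viability change, negative = cytotoxic: HepG2 liver cells carrying the AhR DRE luciferase reporter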
Conditions: HepG2-AhR-luc viability, CellTiter-Fluor, 24 h; series mostly up to 70.3 µM; viability change, negative = cytotoxic: at the top concentration
Source text: U.S. Tox21 Program National Center for Advancing Translational Sciences [NCATS] NIH Chemical Genomics Center [NCGC] U.S. Environmental Protection Agency [EPA] National Institutes of Environmental Health Sciences [NIEHS] National Toxicology Program [NTP] U.S. Food and Drug Administration [FDA] Tox21 Assay overview: The Aryl hydrocarbon Receptor (AhR), a member of the family of basic helix-loop-helix transcription factors, is crucial to adaptive responses to environmental changes. AhR mediates cellular responses to environmental pollutants such as aromatic hydrocarbons through induction of phase I and II enzymes but also interacts with other nuclear receptor signaling pathways A cell based HepG2-AhR-luc assay (HG2L7.5c1 cell line, developed by Dr. Michael S. Denison, University of California at Davis) was used to assess the activation of AhR. HepG2 (human hepatocellular carcinoma) cells were stably transfected with an Ah receptor-responsive firefly luciferase reporter gene plasmid containing 20 dioxin responsive elements and luciferase reporter gene. Increased luciferase activity can be used to identify the compounds that induce AhR activation. The cytotoxicity of the compounds screened against the HepG2-AhR-luc cell line was tested in parallel by measuring the cell viability using CellTiter-Fluor assay in the same wells.
Tox21 Assay Protocol Summary: 4000 cells in 5 uL/well were dispensed into white wall/solid bottom 1536-well plates using a Multidrop Combi (Thermo Fisher Scientific Inc., Waltham, MA) dispenser. After the assay plates were incubated at 37C for 5 h, 23 nL of compound or DMSO vehicle was transferred to the assay plates by a pintool station (Kalypsys, San Diego, CA). The plates were incubated at 37C for 24 hr. For cell viability measurement, 1 ul/well of CellTiter-Fluor reagent (Promega, Madison, WI) was added into the assay plates using a Flying Reagent Dispenser (FRD) (Aurora Discovery, CA),and then the assay plates were incubated at 37C for 30 min. The fluorescence intensity in the plates was measured using a ViewLux plate reader (PerkinElmer, Shelton, CT), followed by the addition of 4 uL of ONE-Glo Luciferase Assay reagent (Promega) using an FRD (Aurora Discovery). After the assay plates were incubated at room temperature for 30 min, luminescence intensity was measured using a ViewLux plate reader (Perkin Elmer).
% is set by controls: 0 for no effect and ±100 for the full control effect; potency is the fitted concentration of half-maximal effect.

Row | Compound | viability change, negative = cytotoxic | Potency
1 | CCCCCCCC/C=C/CCCOC(C)=O | -13.9% | 
2 | Oc1ccc(-c2ccc(O)cc2)cc1 | -4.16% [at 95 µM] | 
3 | C1CC(COCC2CO2)CCC1COCC1CO1 (stereo not given) | -11.5% | 
4 | CC(C)c1ccc(O)c(C(C)C)c1 | -2.58% | 
5 | c1ccc(Nc2cccc3ccccc23)cc1 |  | inactive
6 | CCN(CC)CCNc1ccc(CO)c2sc3ccccc3c(=O)c12 |  | 6.68 µM (active)
7 | CCCCCCC(C)OC(=O)COc1nc(F)c(Cl)c(N)c1Cl (stereo not given) | 15.2% | 
8 | CN(Cc1cc(Br)cc(Br)c1N)C1CCCCC1 | 0.27% | 
9 | C=CC(=O)OCC(O)COc1ccccc1 (stereo not given) | -1.49% | 
10 | NCCCCCCNCCCCCCN | -2.87% | 
11 | Clc1ccc(C(Cn2ccnc2)OCc2c(Cl)cccc2Cl)c(Cl)c1 (stereo not given) | 3.91% [at 32.5 µM] | 
12 | C[C@@H]1CC[C@H]2C(C)(C)[C@H]3C[C@@]12CC[C@@]3(C)O | 7.1% | 
13 | [O]=[Zr] | -3.33% | 
14 | C=CC(=C)CCC=C(C)C | 4.51% | 
15 | O=C(NO)c1ccccc1 | -6.39% | 
16 | O=S(=O)(O)CCCN1CCOCC1 | -5.48% | 
17 | ClC/C=C\CCl | 7.02% [at 95 µM] | 
18 | CCCOc1sc(C(=O)N2CCC(c3cc(CN)ccc3F)CC2)c(C)c1Br |  | 56 µM (active)
19 | O=C1NC2CCCCN2C12CCN(CCCN1c3ccccc3CCc3ccc(Cl)cc31)CC2 (stereo not given) |  | 23.7 µM (active)
20 | CC(C)=C1CC[C@@H](C)CC1=O | -4% | 

Row | Compound | viability change, negative = cytotoxic | Potency
21 | C=CC(C)(CCC=C(C)C)OC(=O)/C=C/c1ccccc1 (stereo not given) | -3.8% | 
22 | CCCC(CC)CCCCCCCN (stereo not given) | 1.35% [at 95 µM] | 
23 | CNC(=S)NN |  | 19.3 µM (active)
24 | Nc1ncnc2c1ncn2[C@@H]1O[C@H](COP(=O)(O)O)[C@@H](O)[C@H]1O | -5.9% | 
25 | CO[C@H]1C=CO[C@@]2(C)Oc3c(C)c(O)c4c(O)c(cc(O)c4c3C2=O)NC(=O)/C(C)=C\C=C/[C@H](C)[C@H](O)[C@@H](C)[C@@H](O)[C@@H](C)[C@H](OC(C)=O)[C@@H]1C | 5.73% | 
26 | CN1[C@@H]2CC[C@H]1CC(OC(=O)C(CO)c1ccccc1)C2 (stereo not given in full) |  | inactive
27 | CCCCCCCCCCCCOC(=O)c1cc(O)c(O)c(O)c1 |  | inactive
28 | C(=C/c1ccccc1)/c1ccccc1 | 9.04% [at 95 µM] | 
29 | CCOC(=O)[C@@](C)(N)Cc1ccc(O)c(O)c1 | -1.78% [at 32.5 µM] | 
30 | CN(C)CCCN1c2ccccc2Sc2ccc(C(F)(F)F)cc21 |  | 23.7 µM (active)
31 | O=C(O)CC(=O)O | -11.8% | 
32 | O=C(O)CCCCCCC(=O)O | 10.6% [at 95 µM] | 
33 | CCCCCCOc1cc(C)c(O)c(C)c1C | -16.9% [at 95 µM] | 
34 | CCCCCCCCCCCCCCCC | 1.67% | 
35 | N[C@@H](CSSC[C@H](N)C(=O)O)C(=O)O | -7.45% | 
36 | CC(=O)Nc1ccc(O)cc1 |  | inactive
37 | Cc1ccc2ccc3cccc4ccc1c2c34 | -7.73% | 
38 | CCOC(=O)C1=C(C)NC(C)=C(C(=O)OCC)C1c1ccccc1/C=C/C(=O)OC(C)(C)C | 2.61% | 
39 | CSc1ccc2c(c1)N(CCC1CCCCN1C)c1ccccc1S2 (stereo not given) |  | 27.2 µM (active)
40 | CC1=C(/C=C/C(C)=C/C=C/C(C)=C/C(=O)Nc2ccc(O)cc2)C(C)(C)CCC1 |  | 28 µM (active)
